The values that follow come from PubChem BioAssay (NCI).

The structures appear in SMILES notation. About 83,000 compounds went through this panel and 20% of them were active in at least one assay; those are over-represented in the sample as a whole.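 A percent growth of 40 corresponds to 60% growth inhibition; 0 means no net growth; -100 means all cells died. Active threshold: below 10.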 A number with no mark means an inactive call. Activity calls are given as the source filed them.

This assay relates to MDA-MB-435 melanoma. The experiment in a line: NCI-60 one-dose screen, 48 h (100 = growth as untreated, 0 = no growth, -100 = all killed). Particulars: 10 µM unless noted.
Consider `CC1(C)N=C(N)N=C(N)N1c1ccc(CCCCc2ccc(S(=O)(=O)F)cc2)cc1`, for which the growth was 18.9%. Turning to `Cc1ccc(C(=O)C2CN(C)CCC2(O)c2ccc(C)cc2)cc1` (stereo unspecified), the growth was 106%.

`O=S(=O)(O)c1ccc(-c2ccc([As](=O)(O)O)cc2)cc1`: the growth was 103%. The same measure for `O=C1NC(=O)C(CN2C(=O)C3(c4ccccc42)[C@H](Cl)C(=O)N3c2ccccc2)C(=O)N1` (stereo partly specified): 104%; for `O=[N+]([O-])c1cc([N+](=O)[O-])c(Cl)c(Cl)c1Cl`: 19.3%.

Consider `C=CCC1(CC)C(=O)NC(=S)NC1=O`, for which the growth was 103%. The same measure for `C/C(=N/OC(=O)N(C)C)c1ccc(Cl)cc1Cl`: 96%; for `CCC[CH2][Sn]([CH2]CCC)([CH2]CCC)[O]C(=O)CC`: -89.3% (active). The same measure for `O=C(NCc1ccc([N+](=O)[O-])cc1)Nc1ccc(S(=O)(=O)F)cc1`: 92.8%. To `n1nc(-c2nonc2-c2nn[nH]n2)n[nH]1` belongs 97.7%.

Take `CNC(=O)Oc1ccccc1-c1ccccc1`: the growth is 99.3%.

In the case of `O=[N+]([O-])c1ccc2cnn(CSP(=S)(c3ccccc3)c3ccccc3)c2c1`, the growth is -20.9% (active). As to `CCN(CC)c1ccc(C=C2C(=O)NC(=S)NC2=O)cc1`, the growth was 98.1%. Consider `Clc1ccc(SSC(Cl)(Cl)Cl)cc1`, for which the growth was 105%. To `[O]=[Sn]([CH]1CCCCC1)[CH]1CCCCC1` belongs -88.4% (active); to `CC(=O)C1CCC2C3CC=C4CC(OC(=O)Cc5ccc(N(CCCl)CCCl)cc5)CCC4(C)C3CCC12C` (stereo unspecified), 111%.
